“And” between values parts separate entries of the source, which are not always exact repeats. Equal values may be shown once. Results filed as inconclusive are left out. Entries that show only a call come without a potency. Where a structure was tested more than once in an assay, its records may differ in their call. The source made the active and inactive calls. Unless noted, calls follow the shape of the dose curve; as a rule, active = well fitted curve in the direction sought with a large enough effect in the repeat runs; inconclusive = weak or mixed curves; inactive = no such curve, though single readings can be large; an effect the other way counts as inactive or inconclusive.
Experiments:
[1] = qHTS assay to identify small molecule agonists of the progesterone receptor (PR) signaling pathway - cell viability counter screen (AID 1346799; calls by dose curve; also: nearly all actives have a fitted effect of over 45% in size)
How it was run: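 In parallel with the beta-lactamase readout, cytotoxicity toward PR-UAS-bla HEK293T cells was measured by CellTiter-Glo luminescence following 16 hr compound incubation in 2% charcoal-stripped FBS medium.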

[2] = qHTS assay to identify small molecule antagonists of the TGF-beta/Smad signaling pathway - cell viability counter screen (AID 1346824); also: nearly all actives have a fitted effect of over 50% in size
How it was run: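 SBE-bla HEK 293T cells, incubated overnight, then compound plus 0.25 ng/mL TGF-beta1 (stock added) for 5 hr at 37 C. Viability was read in the same wells by CellTiter-Glo luminescence after 30 min at room temperature.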

[3] = qHTS assay to identify small molecule agonists of the TGF-beta/Smad signaling pathway - cell viability counter screen (AID 1346829); also: top concentration of the series differs between compounds; nearly all actives have a fitted effect of over 45% in size
How it was run: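 Luminescence from CellTiter-Glo, read after a 30 min room-temperature incubation, gives cell viability of SBE-bla HEK 293T cells treated 5 hr with compounds at 37 C.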

[4] = qHTS assay to identify small molecule agonists of the TGF-beta/Smad signaling pathway (AID 1346859; active = well fitted activation curve with a large enough effect in the signal ratio in the repeat runs, not every such curve was filed as active; the % refers to the signal ratio; also: series mostly up to about 77 µM)
How it was run: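 After overnight seeding, SBE-bla HEK 293T cells are dosed with compounds in DMSO and kept 5 hr at 37 C, 5% CO2. LiveBLAzer-type FRET substrate is then applied for 2 hr at room temperature.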

[5] = molecular target: Thyrotropin-releasing hormone receptor (Homo sapiens) (UniProt P34981); assay: qHTS assay to identify small molecule antagonists of the thyrotropin-releasing hormone receptor (TRHR) signaling pathway (AID 1346877; active = well fitted inhibition curve with a large enough effect in the repeat runs, not every such curve was filed as active; also: series mostly up to about 51 µM)
How it was run: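 Following an 18 h incubation at 37 °C and a 2 h calcium dye load, TRHR-HEK293 cells were exposed to compound (5 min, room temperature) and challenged with TRH, 1 nM final.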

[6] = molecular target: Thyrotropin-releasing hormone receptor (Homo sapiens) (UniProt P34981); assay: qHTS assay to identify small molecule agonists of the thyrotropin-releasing hormone receptor (TRHR) signaling pathway (AID 1346891; calls by dose curve;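 also: HEK293 cells expressing TRHR with calcium dye readout; series mostly up to about 58 µM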)
How it was run: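 Compounds were tested as agonists at 15 concentrations, in triplicate, on TRHR-Hek293 cells; calcium-sensitive dye fluorescence was recorded for 3 min following addition.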

[7] = Human pregnane X receptor (PXR) small molecule agonists, qHTS cell viability counter screen (AID 1346977); also: nearly all actives have a fitted effect of over 50% in size; also: potency is read from the fitted curve at half-maximal effect
How it was run: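 Viability counter screen: CellTiter-Fluor signal in PXR-Luc HepG2 cells, 24hr compound exposure, 37C, 5% CO2.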

[8] = Caspase-3/7 induction in HepG2 cells by small molecules, qHTS assay (AID 1346978); also: nearly all actives have a fitted effect of over 15% in size
How it was run: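 Wild-type HepG2 cells, 2,000/well, settled 5 hr at 37 C and 5% CO2, then compound-treated for 17 hr; caspase-3/7 activity read by luminescent Caspase-Glo 3/7 after 30 min at room temperature.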

[9] = Caspase-3/7 induction in CHO-K1 cells by small molecules, qHTS cell viability counter screen (AID 1346979); also: nearly all actives have a fitted effect of over 35% in size; also: potency is read from the fitted curve at half-maximal effect
How it was run: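 Viability readout by fluorescence (CellTiter-Fluor) on wild-type CHO-K1 cells exposed for 16hr at 37C and 5% CO2 to compounds delivered in DMSO; reagent incubated 1hr before reading.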

[10] = Caspase-3/7 induction in HepG2 cells by small molecules, qHTS cell viability counter screen (AID 1346981); also: nearly all actives have a fitted effect of over 30% in size; also: potency is read from the fitted curve at half-maximal effect
How it was run: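 Viability determined by CellTiter-Fluor fluorescence in HepG2 wells also used for the luminescent Caspase-Glo 3/7 read. Compounds were present for 16 hr at 37 C, 5% CO2 before reagent addition.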

[11] = molecular target: Nuclear receptor subfamily 1 group I member 2 (Homo sapiens) (UniProt O75469); assay: Human pregnane X receptor (PXR) small molecule agonists, qHTS assay (AID 1346982); also: nearly all actives have a fitted effect of over 35% in size; also: potency is read from the fitted curve at half-maximal effect
How it was run: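 Compound-induced hPXR transactivation of a CYP3A4 luciferase reporter was scored in HepG2 PXR-Luc cells over 24 hr at 37 C, 5% CO2, by luminescence.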

[12] = molecular target: Acetylcholinesterase (Homo sapiens) (UniProt P22303); assay: Acetylcholinesterase (AChE) small molecule antagonists: enzyme-based qHTS assay (AID 1347397; calls by dose curve; also: nearly all actives have a fitted effect of over 55% in size); settings: Potency: AChE enzyme activity inhibition
How it was run: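 Enzyme inhibition was scored from DTNB-detected thiocholine formed by recombinant human AChE acting on acetylthiocholine. The 30 min compound preincubation and 10 min substrate reaction were both run at room temperature, with DMSO as vehicle control.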

[13] = molecular target: Acetylcholinesterase (Homo sapiens) (UniProt P22303); assay: Acetylcholinesterase (AChE) small molecule antagonists: fluorescence cell-based qHTS assay (AID 1347398; calls by dose curve; also: nearly all actives have a fitted effect of over 50% in size); settings: Potency: AChE activity
How it was run: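 Endogenous acetylcholinesterase of SH-SY5Y neuroblastoma cells is measured in situ. After overnight attachment and 30 min compound exposure, cells receive acetylthiocholine and Thiolite Green; fluorescence is read after 40 min at room temperature.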

[14] = molecular target: Acetylcholinesterase (Homo sapiens) (UniProt P22303); assay: Acetylcholinesterase (AChE) small molecule antagonists: enzyme-based qHTS assay with human liver microsomes (AID 1347399; calls by dose curve; also: nearly all actives have a fitted effect of over 60% in size); settings: Potency: qHTS inhibition
How it was run: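 Recombinant human AChE (50 mU/mL in the enzyme mix) and human liver microsomes (0.25 mg/mL final) were preincubated with compound and NADPH (0.25 mg/mL final) for 30 min at 37 C. Acetylthiocholine/DTNB was then added; thiocholine was read colorimetrically after 10 min at room temperature.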

[15] = molecular target: Cytochrome P450 2D6 (Homo sapiens) (UniProt P10635); assay: Cytochrome P450 Family 2 Subfamily D Member 6 (CYP2D6) small molecule antagonists: luciferase reporter qHTS assay (AID 1671196); also: nearly all actives have a fitted effect of over 50% in size; also: potency is read from the fitted curve at half-maximal effect
How it was run: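 Each well received CYP2D6 with its proluciferin substrate and chemical, sat 10 min, then got NADPH regeneration solution for 1 h at room temperature. Luminescence in RLU served as the activity measure.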

[16] = Caspase-3/7 induction in CHO-K1 cells by small molecules, qHTS assay (AID 1346980); also: nearly all actives have a fitted effect of over 15% in size
How it was run: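 Wild-type CHO-K1 cells exposed to compounds for 17hr at 37 C, 5% CO2. Caspase-3/7 activity then measured by Caspase-Glo 3/7 luminescence after 30min at room temperature.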

[17] = molecular target: Acetylcholinesterase (Homo sapiens) (UniProt P22303); assay: Acetylcholinesterase (AChE) small molecule antagonists: colormetric cell-based qHTS assay (AID 1347395; calls by dose curve; also: nearly all actives have a fitted effect of over 30% in size)
How it was run: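 Homogeneous whole-cell format. SH-SY5Y cells seeded overnight, dosed with compound (30 min, 37 C, 5% CO2), then given DTNB/acetylthiocholine cocktail for 90 min at 37 C; colorimetric signal.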

[18] = molecular target: Nuclear receptor subfamily 1 group I member 2 (Rattus norvegicus) (UniProt Q9R1A7); assay: Rat pregnane X receptor (rPXR) activation by small molecules, qHTS assay (AID 1346983); settings: rPXR luciferase reporter cells, One-Glo luminescence, 24 h; stronger effect = higher value; also: nearly all actives have a fitted effect of over 20% in size
How it was run: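 Cell-based rPXR activation assay: rPXR cells, 2,000 per well, rested 5hr at 37 C, then exposed to compounds in DMSO for 24 hr at 37 C. Luciferase activity read by One-Glo luminescence after 30 min at room temperature.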

[19] = molecular target: Nuclear receptor subfamily 1 group I member 2 (Homo sapiens) (UniProt O75469); assay: CYP3A4 induction through human pregnane X receptor (PXR) by small molecules, qHTS assay (AID 1346984); also: nearly all actives have a fitted effect of over 40% in size
How it was run: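 Readings come from a luciferase reporter: DPX-2 cells, which are HepG2 cotransfected with PXR and a CYP3A4-promoter construct, were exposed to test compounds for 24 h at 37C before One-Glo detection.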

[20] = molecular target: Nuclear receptor subfamily 1 group I member 2 (Homo sapiens) (UniProt O75469); assay: Human pregnane X receptor (PXR) activation by small molecules, qHTS assay (AID 1346985); also: nearly all actives have a fitted effect of over 40% in size
How it was run: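 DPX-2 cells (HepG2 co-transfected with a PXR response element and a CYP3A4-promoter luciferase construct) were seeded at 2,000 per well, rested 5 hr at 37C, then exposed to DMSO-dissolved compounds for 24 hr. Activation was read as luciferase luminescence.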

Cytochrome P450 2D6 (Homo sapiens), sequence (P10635 whole entry, looked up): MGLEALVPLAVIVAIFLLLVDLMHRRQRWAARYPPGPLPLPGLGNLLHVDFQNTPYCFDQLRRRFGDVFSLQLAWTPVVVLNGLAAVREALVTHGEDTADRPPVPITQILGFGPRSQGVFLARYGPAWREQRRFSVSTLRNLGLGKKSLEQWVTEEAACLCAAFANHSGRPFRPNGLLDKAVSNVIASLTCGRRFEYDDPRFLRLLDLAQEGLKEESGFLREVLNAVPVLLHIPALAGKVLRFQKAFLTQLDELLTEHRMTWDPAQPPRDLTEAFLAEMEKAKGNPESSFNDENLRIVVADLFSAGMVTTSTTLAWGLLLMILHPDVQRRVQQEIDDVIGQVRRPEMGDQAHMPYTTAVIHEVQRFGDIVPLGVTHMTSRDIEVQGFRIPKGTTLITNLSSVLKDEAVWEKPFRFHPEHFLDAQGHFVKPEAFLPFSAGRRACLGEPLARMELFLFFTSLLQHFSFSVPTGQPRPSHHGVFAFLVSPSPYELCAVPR
Thyrotropin-releasing hormone receptor (Homo sapiens), sequence (P34981 whole entry, looked up): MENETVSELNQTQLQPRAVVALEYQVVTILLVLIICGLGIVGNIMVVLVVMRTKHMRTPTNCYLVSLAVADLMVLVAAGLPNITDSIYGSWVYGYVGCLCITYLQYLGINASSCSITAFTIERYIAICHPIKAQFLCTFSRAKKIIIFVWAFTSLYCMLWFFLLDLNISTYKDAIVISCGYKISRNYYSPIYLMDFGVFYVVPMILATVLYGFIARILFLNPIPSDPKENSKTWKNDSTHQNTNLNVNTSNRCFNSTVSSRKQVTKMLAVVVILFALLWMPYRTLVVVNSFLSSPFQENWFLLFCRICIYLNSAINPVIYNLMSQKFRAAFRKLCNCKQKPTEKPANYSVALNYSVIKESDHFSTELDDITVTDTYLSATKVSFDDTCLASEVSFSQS
Nuclear receptor subfamily 1 group I member 2 (Homo sapiens), sequence (O75469 whole entry, looked up): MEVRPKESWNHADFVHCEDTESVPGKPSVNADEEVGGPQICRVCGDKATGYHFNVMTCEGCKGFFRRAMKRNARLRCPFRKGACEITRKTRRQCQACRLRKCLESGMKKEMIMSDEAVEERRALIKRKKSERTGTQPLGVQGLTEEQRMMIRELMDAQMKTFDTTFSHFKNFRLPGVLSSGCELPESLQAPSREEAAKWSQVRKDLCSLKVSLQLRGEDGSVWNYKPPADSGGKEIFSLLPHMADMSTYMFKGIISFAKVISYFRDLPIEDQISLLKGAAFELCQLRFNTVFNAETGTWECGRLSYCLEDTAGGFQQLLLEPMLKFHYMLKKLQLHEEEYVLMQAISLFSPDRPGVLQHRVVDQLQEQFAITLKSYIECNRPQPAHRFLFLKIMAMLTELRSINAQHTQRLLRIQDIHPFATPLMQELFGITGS
Acetylcholinesterase (Homo sapiens), sequence (P22303 whole entry, looked up): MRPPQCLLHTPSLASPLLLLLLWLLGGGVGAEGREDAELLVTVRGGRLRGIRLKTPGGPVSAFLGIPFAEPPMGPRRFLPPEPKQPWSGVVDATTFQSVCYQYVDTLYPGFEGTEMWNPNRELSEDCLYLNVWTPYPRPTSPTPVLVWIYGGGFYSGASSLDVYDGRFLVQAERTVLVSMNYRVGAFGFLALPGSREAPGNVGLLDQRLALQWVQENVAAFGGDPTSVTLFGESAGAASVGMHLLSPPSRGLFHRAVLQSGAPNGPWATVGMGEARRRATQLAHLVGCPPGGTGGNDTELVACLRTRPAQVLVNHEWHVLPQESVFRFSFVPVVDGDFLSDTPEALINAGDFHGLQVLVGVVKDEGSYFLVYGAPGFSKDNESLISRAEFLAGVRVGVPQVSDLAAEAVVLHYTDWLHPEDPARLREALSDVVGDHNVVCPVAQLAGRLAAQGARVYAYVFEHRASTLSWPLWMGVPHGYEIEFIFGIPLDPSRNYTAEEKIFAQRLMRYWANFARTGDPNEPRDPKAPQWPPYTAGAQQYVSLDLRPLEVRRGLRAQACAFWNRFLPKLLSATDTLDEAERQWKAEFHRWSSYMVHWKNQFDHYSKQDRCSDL
Nuclear receptor subfamily 1 group I member 2 (Rattus norvegicus), sequence (Q9R1A7 whole entry, looked up): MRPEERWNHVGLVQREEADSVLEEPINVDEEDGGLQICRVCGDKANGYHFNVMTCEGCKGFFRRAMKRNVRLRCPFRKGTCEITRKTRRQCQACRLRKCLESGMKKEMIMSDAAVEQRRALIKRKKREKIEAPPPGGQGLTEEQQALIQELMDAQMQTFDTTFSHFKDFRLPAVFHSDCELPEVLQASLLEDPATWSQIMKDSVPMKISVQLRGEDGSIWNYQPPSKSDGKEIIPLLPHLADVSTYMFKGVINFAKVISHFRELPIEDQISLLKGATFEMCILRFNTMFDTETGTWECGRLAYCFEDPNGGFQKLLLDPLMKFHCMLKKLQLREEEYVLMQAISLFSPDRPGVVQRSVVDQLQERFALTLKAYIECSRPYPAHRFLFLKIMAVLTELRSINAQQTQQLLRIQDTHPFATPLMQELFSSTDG

Row | SMILES | Potency [1] | Potency [2] | outcome [3] | Potency [4] | outcome [5] | Potency [6] | Potency [7] | outcome [8] | Potency [9] | Potency [10] | Potency [11] | Potency [12] | Potency [13] | Potency [14] | Potency [15] | outcome [16] | Potency [17] | max activation [18] | outcome [19] | Potency [20]
1 | c1cc2c3c(cccc3c1)CC2 | inactive | inactive | inactive | inactive | inactive | inactive | inactive | inactive | inactive | inactive | inactive | inactive | inactive | inactive |  |  |  |  |  | 
2 | CCNc1nc(NC(C)(C)C)nc(SC)n1 | inactive | inactive | inactive | inactive | inactive | inactive | inactive | inactive | inactive | inactive | 30.2 µM (active) and 48.6 µM (active) |  | inactive | inactive | inactive |  |  |  |  | 
3 | [O-][Cl+2]([O-])O | inactive | inactive | inactive | inactive | inactive | inactive | inactive | inactive | inactive | inactive | inactive |  | inactive | inactive |  | inactive | inactive |  |  | 
4 | Clc1ccc(Cl)cc1 | inactive |  | inactive | inactive | inactive | inactive | 2.17 µM (active) and inactive | inactive | 2.17 µM (active) | 4.32 µM (active) and inactive | 1.93 µM (active) and inactive | inactive | inactive | inactive | inactive | inactive | inactive | -1.7% (inactive) | inactive | inactive
5 | CC(Oc1ccc(Cl)cc1Cl)C(=O)O (stereo not given) | inactive | inactive | inactive | inactive | inactive | inactive |  | inactive | inactive | inactive | inactive | inactive | inactive | inactive | inactive | inactive |  |  |  | 
6 | O=NN1CCCCCCC1 | inactive | inactive | inactive | inactive | inactive | inactive |  | inactive | inactive | inactive | inactive |  | inactive | inactive | inactive | inactive |  |  |  | 
7 | CCc1cccc(C)c1N(C(=O)CCl)C(C)COC (stereo not given) | inactive | inactive | inactive | inactive | inactive | inactive |  | inactive | inactive | inactive | 2.89 µM (active) and 3.06 µM (active) | inactive | inactive | inactive |  |  |  |  |  | 
8 | Nc1ccccc1C(=O)O | inactive |  | inactive | inactive | inactive | inactive | inactive | inactive | inactive | inactive | inactive |  | inactive | inactive | 63.6 µM (active) and inactive | inactive |  | -2.88% (inactive) | inactive | inactive
9 | CC(C)N1C(=O)c2ccccc2NS1(=O)=O | inactive | inactive | inactive | inactive |  |  | inactive | inactive | inactive | inactive | inactive | inactive | inactive | inactive | inactive |  | inactive |  |  | 

Source: PubChem BioAssay (Tox21)
